Assay results as given in PubChem BioAssay (NCATS).
Inconclusive results are not listed. Where a call stands in place of a potency, no number is given. Active and inactive are the calls of the source. Unless noted, the call rests on the fitted dose curve.

Key:
[1] = target: Glucocorticoid receptor (Homo sapiens) (UniProt P04150); assay: qHTS assay for small molecule agonists of glucocorticoid receptor signaling (AID 588532; active means well fitted curve in the direction sought with a large enough effect in the signal ratio, with a control signal flat; the % refers to the signal ratio); conditions: HeLa MMTV-bla, beta-lactamase ratio, agonist, 18 h; activation: stronger effect = higher value, percent of dexamethasone control, DMSO zero
Chain of Glucocorticoid receptor (Homo sapiens) (P04150 whole entry, looked up): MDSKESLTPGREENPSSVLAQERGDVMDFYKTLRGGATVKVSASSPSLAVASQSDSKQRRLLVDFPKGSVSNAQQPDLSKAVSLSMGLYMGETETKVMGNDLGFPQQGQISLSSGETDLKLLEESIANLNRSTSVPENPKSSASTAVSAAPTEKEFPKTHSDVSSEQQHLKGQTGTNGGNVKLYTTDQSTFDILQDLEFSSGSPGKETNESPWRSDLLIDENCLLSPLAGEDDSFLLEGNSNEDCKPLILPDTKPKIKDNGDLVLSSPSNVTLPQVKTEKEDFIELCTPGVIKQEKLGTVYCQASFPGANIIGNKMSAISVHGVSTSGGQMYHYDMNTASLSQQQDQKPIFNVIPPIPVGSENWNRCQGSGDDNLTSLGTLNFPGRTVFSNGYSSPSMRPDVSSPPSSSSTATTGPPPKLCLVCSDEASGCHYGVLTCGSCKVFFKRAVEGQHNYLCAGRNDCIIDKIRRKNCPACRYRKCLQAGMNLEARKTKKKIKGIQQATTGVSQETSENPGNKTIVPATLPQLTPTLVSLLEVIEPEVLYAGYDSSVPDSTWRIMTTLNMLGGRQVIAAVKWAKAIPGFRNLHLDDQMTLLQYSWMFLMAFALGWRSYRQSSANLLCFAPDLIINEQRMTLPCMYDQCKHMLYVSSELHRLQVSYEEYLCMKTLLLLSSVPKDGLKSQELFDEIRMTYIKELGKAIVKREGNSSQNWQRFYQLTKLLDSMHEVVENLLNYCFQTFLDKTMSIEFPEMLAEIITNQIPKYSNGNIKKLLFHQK
Method in brief: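 Titration series, up to 92 uM, applied to GRE-bla HeLa cells for 18 h at 37 C. Detection by CCF4 FRET substrate after 2 h at RT.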

[2] = target: Glucocorticoid receptor (Homo sapiens) (UniProt P04150); assay: qHTS assay for small molecule antagonists of glucocorticoid receptor signaling (AID 588533; active means well fitted inhibition curve with a large enough effect in the signal ratio, with a control signal flat, not every such curve was filed as active; the % refers to the signal ratio;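 further: cells stimulated with 2 nM dexamethasone as agonist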)
Method in brief: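 Antagonist-mode qHTS: compound titrations added to GRE-bla HeLa cells, then dexamethasone 2 nM final; 18 h, 37 C. CCF4 FRET fluorescence normalized to dexamethasone and DMSO; IC50 from Hill fit.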

[3] = qHTS assay for small molecule antagonists of peroxisome proliferator-activated receptor delta signaling (AID 588535; active means well fitted inhibition curve with a large enough effect in the signal ratio, with a control signal flat, not every such curve was filed as active; the % refers to the signal ratio;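 on max response: cells co-treated with a PPAR-delta agonist as stimulator during compound exposure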); conditions: HEK293T PPARd-UAS-bla, beta-lactamase FRET ratio, 18 h; 460 nm channel
Method in brief: (§1)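 Compounds tested in titration on PPAR-delta-UAS-bla HEK293T cells grown in charcoal/dextran-stripped serum (2%); beta-lactamase activity read via CCF4 emission at 460 and 530 nm.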

[4] = target: Peroxisome proliferator-activated receptor delta (Homo sapiens) (UniProt Q03181); assay: as above
Chain of Peroxisome proliferator-activated receptor delta (Homo sapiens) (Q03181 whole entry, looked up): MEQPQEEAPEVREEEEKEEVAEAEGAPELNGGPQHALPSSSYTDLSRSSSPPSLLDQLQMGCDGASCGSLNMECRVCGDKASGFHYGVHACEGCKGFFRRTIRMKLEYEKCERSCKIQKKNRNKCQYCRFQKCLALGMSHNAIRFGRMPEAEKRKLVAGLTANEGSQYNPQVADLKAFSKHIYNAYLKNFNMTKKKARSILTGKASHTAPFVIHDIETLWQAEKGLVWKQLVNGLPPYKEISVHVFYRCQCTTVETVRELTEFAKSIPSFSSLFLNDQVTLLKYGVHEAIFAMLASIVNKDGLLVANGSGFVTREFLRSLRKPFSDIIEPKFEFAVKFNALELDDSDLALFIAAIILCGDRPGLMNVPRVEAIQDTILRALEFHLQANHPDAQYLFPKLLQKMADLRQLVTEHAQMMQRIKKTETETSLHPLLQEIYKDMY
Method in brief: as §1

[5] = target: Peroxisome proliferator-activated receptor gamma (Homo sapiens) (UniProt P37231); assay: qHTS assay for small molecule agonists of peroxisome proliferator-activated receptor gamma signaling (AID 588536; active means well fitted curve in the direction sought with a large enough effect in the signal ratio, with a control signal flat, not every such curve was filed as active; the % refers to the signal ratio)
Chain of Peroxisome proliferator-activated receptor gamma (Homo sapiens) (P37231 whole entry, looked up): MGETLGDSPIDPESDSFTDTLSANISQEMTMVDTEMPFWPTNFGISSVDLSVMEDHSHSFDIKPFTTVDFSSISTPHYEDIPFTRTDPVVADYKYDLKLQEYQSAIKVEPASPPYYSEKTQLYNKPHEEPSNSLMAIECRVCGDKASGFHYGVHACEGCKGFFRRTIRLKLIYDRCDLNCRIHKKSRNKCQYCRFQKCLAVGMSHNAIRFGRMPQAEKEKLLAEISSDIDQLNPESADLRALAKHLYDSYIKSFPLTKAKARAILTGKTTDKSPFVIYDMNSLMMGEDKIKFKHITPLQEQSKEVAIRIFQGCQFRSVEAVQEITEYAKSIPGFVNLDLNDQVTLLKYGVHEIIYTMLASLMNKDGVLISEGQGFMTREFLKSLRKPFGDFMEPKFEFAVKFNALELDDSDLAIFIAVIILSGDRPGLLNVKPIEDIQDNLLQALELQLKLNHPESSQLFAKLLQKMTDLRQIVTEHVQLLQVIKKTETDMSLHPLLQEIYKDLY
Method in brief: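 This is an agonist-mode beta-lactamase reporter assay in HEK293 PPAR-gamma-UAS-bla cells with 1% charcoal/dextran FBS. Compound titrations ran 16 h at 37 C before CCF4 detection. EC50 and efficacy are Hill fits scaled to 2 uM rosiglitazone (100%) and DMSO basal.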

[6] = target: Peroxisome proliferator-activated receptor gamma (Homo sapiens) (UniProt P37231); assay: qHTS assay for small molecule antagonists of peroxisome proliferator-activated receptor gamma signaling (AID 588537; active means well fitted inhibition curve with a large enough effect in the signal ratio, with a control signal flat, not every such curve was filed as active; the % refers to the signal ratio;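 further: reporter cells co-stimulated with 50 nM rosiglitazone agonist during compound treatment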)
Method in brief: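 HEK293 cells, PPAR-gamma-UAS-bla, 3000/well. Pre-incubation 6-6.5 h, 37 C. Compound titration with rosiglitazone 50 nM final, 16 h. CCF4 dye, 2 h RT, dual-emission fluorescence.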

[7] = target: Vitamin D3 receptor (Homo sapiens) (UniProt P11473); assay: qHTS assay for small molecule agonists of vitamin D receptor signaling (AID 588543)
Chain of Vitamin D3 receptor (Homo sapiens) (P11473 whole entry, looked up): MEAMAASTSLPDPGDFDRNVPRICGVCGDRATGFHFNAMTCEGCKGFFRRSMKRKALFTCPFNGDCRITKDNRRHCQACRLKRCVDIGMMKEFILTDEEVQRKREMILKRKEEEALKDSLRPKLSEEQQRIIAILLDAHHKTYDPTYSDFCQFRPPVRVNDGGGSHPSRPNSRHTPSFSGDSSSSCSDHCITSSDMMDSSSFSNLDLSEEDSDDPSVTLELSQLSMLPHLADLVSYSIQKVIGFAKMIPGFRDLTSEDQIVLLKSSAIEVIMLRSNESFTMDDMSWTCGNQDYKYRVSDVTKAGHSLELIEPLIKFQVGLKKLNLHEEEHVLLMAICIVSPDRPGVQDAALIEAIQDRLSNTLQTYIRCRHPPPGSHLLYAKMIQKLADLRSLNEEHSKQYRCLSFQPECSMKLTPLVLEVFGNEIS
Method in brief: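 VDR-UAS-bla HEK293T cells, 2000/well, 2% charcoal-stripped FBS; compound titration 16 h at 37 C; CCF4 beta-lactamase ratio read. Normalized to 50 nM 1-alpha,25-dihydroxyvitamin D3 (100%) and DMSO; Hill fit gives EC50, efficacy.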

[8] = qHTS assay for small molecule agonists of retinoid X receptor alpha signaling (AID 588544); conditions: HEK293T RXRa-UAS-bla, beta-lactamase reporter, 18 h; 530 nm emission
[9] = target: Retinoic acid receptor RXR-alpha (Homo sapiens) (UniProt P19793); assay: as above
Chain of Retinoic acid receptor RXR-alpha (Homo sapiens) (P19793 whole entry, looked up): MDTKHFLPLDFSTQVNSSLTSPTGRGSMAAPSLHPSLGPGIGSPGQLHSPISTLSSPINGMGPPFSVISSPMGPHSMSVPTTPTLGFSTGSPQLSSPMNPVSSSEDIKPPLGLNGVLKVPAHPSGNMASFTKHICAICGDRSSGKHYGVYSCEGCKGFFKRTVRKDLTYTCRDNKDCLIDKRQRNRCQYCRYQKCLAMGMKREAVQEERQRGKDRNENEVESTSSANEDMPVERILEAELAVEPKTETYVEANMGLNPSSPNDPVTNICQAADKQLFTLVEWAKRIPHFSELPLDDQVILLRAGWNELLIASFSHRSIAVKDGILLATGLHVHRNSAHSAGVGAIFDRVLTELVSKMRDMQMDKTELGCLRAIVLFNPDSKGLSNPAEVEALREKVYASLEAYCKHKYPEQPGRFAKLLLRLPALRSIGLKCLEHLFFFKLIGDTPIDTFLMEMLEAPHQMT

[10] = target: Thyroid hormone receptor beta (Homo sapiens) (UniProt P10828); assay: qHTS assay for small molecule agonists of thyroid hormone receptor beta signaling (AID 588545)
Chain of Thyroid hormone receptor beta (Homo sapiens) (P10828 whole entry, looked up): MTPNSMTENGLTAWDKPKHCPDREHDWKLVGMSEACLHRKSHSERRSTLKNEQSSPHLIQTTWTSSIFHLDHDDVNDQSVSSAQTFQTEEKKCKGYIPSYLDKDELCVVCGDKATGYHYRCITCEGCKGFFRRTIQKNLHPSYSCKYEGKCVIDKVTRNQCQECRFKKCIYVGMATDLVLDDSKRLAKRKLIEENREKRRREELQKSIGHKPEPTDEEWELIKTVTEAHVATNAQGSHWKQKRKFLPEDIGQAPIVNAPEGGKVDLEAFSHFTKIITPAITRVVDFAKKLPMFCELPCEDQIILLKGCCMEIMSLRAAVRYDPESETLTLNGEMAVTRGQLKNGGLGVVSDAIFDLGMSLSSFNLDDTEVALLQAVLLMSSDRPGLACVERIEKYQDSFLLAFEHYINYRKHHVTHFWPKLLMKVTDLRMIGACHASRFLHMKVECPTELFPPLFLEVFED
Method in brief: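 TR-UAS-bla-GripTite HEK 293 cells in medium with 2% charcoal/dextran FBS, 0.1 mM NEAA and 1 mM sodium pyruvate were treated with titrated compounds for 18 hrs at 37 C. Beta-lactamase reporter was read with CCF4 dye (ex 405, em 460/530 nm); EC50 from Hill fits.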

[11] = qHTS assay for small molecule antagonists of retinoid X receptor alpha signaling (AID 588546; active means well fitted inhibition curve with a large enough effect in the signal ratio, with a control signal flat, not every such curve was filed as active; the % refers to the signal ratio;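 further: cells stimulated with 9-cis-retinoic acid as agonist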); conditions: HEK293T RXRa-UAS-bla, beta-lactamase ratio, antagonist mode; measured here: W530 green channel, cytotoxicity proxy
Method in brief: (§2)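 Beta-lactamase reporter inhibition, read as CCF4 fluorescence ratio (ex 405, em 460/530 nm) after 2 h at RT. HEK293T UAS-bla cells, 2500/well, were stimulated with 9-cis-RA at 500 or 100 nM final alongside test compound for 18 h at 37 C.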

[12] = target: Retinoic acid receptor RXR-alpha (Homo sapiens) (UniProt P19793); assay: as above; conditions: HEK293T RXRa-UAS-bla, beta-lactamase ratio, antagonist mode
Method in brief: as §2

[13] = qHTS assay for small molecule activators of the p53 signaling pathway (AID 651743; active means well fitted activation curve with a large enough effect in the signal ratio, not every such curve was filed as active; the % refers to the signal ratio; further: series mostly up to about 92 µM); conditions: HCT-116 p53RE-bla, beta-lactamase FRET ratio, 16 h; activation: stronger effect = higher value
Method in brief: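 Here HCT-116 cells with an integrated p53-responsive beta-lactamase gene were incubated with compounds (16 hours, 37 C) after a 5-hour plating period; beta-lactamase activity was detected as fluorescence intensity via B/G FRET substrate.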

[14] = qHTS assay for small molecule activators of the nuclear factor-kappa B (NF-kB) signaling pathway (AID 651749; active means well fitted activation curve with a large enough effect in the signal ratio; the % refers to the signal ratio; further: series mostly up to about 77 µM); conditions: NF-kB-bla ME-180 cells, beta-lactamase FRET ratio, 16 h; activation: stronger effect = higher value
Method in brief: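 Beta-lactamase reporter expression, controlled by NF-kB response elements in ME-180 cells, was quantified fluorometrically via FRET disruption; cells at 2,000/well had been incubated with 23 nL test compound for 16 hr.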

[15] = qHTS assay for environmental chemicals that activate the Aryl hydrocarbon Receptor (AhR) signaling pathway (AID 651777; active means well fitted curve in the direction sought with a large enough effect; an effect the other way counts as inactive or inconclusive; further: nearly all actives have a fitted effect of over 15% in size); conditions: 1A2-DRE human hepatoma cells, luciferase, 24 h; activation: stronger effect = higher value
Method in brief: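 Concentration–response screening used 1,200 1A2-DRE cells per well, 24 hr compound exposure (37 C, 5% CO2), and One-Glo luminescence as the AhR-driven CYP1A2 reporter signal.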

[16] = target: Peroxisome proliferator-activated receptor alpha (Homo sapiens) (UniProt Q07869); assay: qHTS assay for small molecule agonists of the peroxisome proliferator-activated receptor alpha (PPARalpha) signaling pathway (AID 651778; active means well fitted curve in the direction sought with a large enough effect; an effect the other way counts as inactive or inconclusive); conditions: PathHunter PPARalpha complementation, chemiluminescence, 6 h; max response: stronger effect = higher value
Chain of Peroxisome proliferator-activated receptor alpha (Homo sapiens) (Q07869 whole entry, looked up): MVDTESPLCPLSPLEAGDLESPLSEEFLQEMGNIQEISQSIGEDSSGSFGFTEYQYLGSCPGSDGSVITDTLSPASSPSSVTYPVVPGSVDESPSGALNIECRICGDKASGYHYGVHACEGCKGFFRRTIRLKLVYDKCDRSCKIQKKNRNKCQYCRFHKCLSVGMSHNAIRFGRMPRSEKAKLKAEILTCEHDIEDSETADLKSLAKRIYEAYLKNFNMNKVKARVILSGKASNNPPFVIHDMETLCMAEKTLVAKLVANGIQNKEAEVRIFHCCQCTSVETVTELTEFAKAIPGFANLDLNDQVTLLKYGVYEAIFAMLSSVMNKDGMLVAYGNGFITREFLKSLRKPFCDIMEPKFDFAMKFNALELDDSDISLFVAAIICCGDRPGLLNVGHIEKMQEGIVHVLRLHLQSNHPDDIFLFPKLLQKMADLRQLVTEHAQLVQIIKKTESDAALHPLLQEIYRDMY
Method in brief: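 Cells plated at 2,000/well and held overnight at 37 C, 5% CO2, then compound added by pin tool for 6 hr; after PathHunter detection reagent and 60 min at room temperature, chemiluminescence from enzyme complementation was read.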

[17] = qHTS assay for small molecule agonists of the antioxidant response element (ARE) signaling pathway measured by Nrf2-dependant transcriptional activity (AID 720636; active means well fitted curve in the direction sought with a large enough effect in the repeat runs; an effect the other way counts as inactive or inconclusive)
Method in brief: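 Attachment 6 hr at 37 C, then compound versus DMSO vehicle for 16 hr in ARE-luc HepG2 cells (1% dialyzed FBS); luminescence recorded 30 min after ONE-Glo addition at room temperature.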

[18] = qHTS assay for cell viability of HEK293 cells (AID 743288; active means well fitted curve in the direction sought with a large enough effect; an effect the other way counts as inactive or inconclusive; further: nearly all actives have a fitted effect of over 50% in size); conditions: ATP luminescence (CellTiter-Glo), 18 h; max response: stronger effect = lower value
Method in brief: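 Steps: plate 2,000 parental HEK293 cells per well; incubate ≥5 h, 37 C; add compounds in DMSO; incubate 18 h, 37 C; add CellTiter-Glo; wait 30 min at room temperature; read luminescence.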

[19] = qHTS assay for cell viability of the p53RE-bla HCT-116 cell line (AID 743292; active means well fitted curve in the direction sought with a large enough effect; an effect the other way counts as inactive or inconclusive; further: nearly all actives have a fitted effect of over 55% in size)
Method in brief: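 Compound-exposed HCT-116 (p53RE-bla) cells, 4,000 per well, were kept 16 h at 37 C following a 5 h preincubation. Cell number was estimated from total ATP by CellTiter-Glo luminescence read after 30 min at room temperature.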

[20] = target: Nuclear receptor subfamily 1 group I member 2 (Rattus norvegicus) (UniProt Q9R1A7); assay: qHTS assay for small molecule activators of the rat pregnane X receptor (rPXR) signaling pathway (AID 651751; call rule not given here); conditions: rPXR reporter cells, luciferase (One-Glo), 24 h
Chain of Nuclear receptor subfamily 1 group I member 2 (Rattus norvegicus) (Q9R1A7 whole entry, looked up): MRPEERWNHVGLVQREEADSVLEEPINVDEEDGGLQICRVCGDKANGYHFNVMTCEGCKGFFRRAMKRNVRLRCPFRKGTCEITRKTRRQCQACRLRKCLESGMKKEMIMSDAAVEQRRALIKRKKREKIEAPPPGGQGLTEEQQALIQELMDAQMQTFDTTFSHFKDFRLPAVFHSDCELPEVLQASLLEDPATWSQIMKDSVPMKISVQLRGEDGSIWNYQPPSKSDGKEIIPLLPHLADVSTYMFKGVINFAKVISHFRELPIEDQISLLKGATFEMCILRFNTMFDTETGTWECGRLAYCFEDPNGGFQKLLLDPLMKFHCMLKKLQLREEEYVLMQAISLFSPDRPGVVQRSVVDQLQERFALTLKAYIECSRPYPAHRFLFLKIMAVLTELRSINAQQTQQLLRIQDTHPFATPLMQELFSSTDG

[21] = qHTS assay for small molecule activators of the human pregnane X receptor (PXR) signaling pathway (AID 720659; call rule not given here)
[22] = target: Peroxisome proliferator-activated receptor delta (Homo sapiens) (UniProt Q03181); assay: qHTS assay for small molecule agonists of peroxisome proliferator-activated receptor delta signaling (AID 588534)
Method in brief: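 Titration series tested in agonist mode on beta-lactamase reporter cells; 18 hrs at 37 C after a 5 hr pre-incubation. Readout: CCF4 fluorescence, 2 hrs RT. Hill equation gives EC50 and maximal response.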

[23] = target: Vitamin D3 receptor (Homo sapiens) (UniProt P11473); assay: qHTS assay for small molecule antagonists of vitamin D receptor signaling (AID 588541);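 further: receptor activated by calcitriol during compound treatment; series mostly up to about 77 µM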
Method in brief: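 VDR-UAS-bla HEK293T cells (2000/well, 2% charcoal-stripped FBS) were treated with titrated compounds plus 1-alpha,25-dihydroxyvitamin D3 (50 nM or 3 nM final) for 16 h at 37 C. CCF4 beta-lactamase fluorescence was read; Hill fits gave IC50.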

[24] = target: Thyroid hormone receptor beta (Homo sapiens) (UniProt P10828); assay: qHTS assay for small molecule antagonists of thyroid hormone receptor beta signaling (AID 588547; active means well fitted inhibition curve with a large enough effect in the signal ratio, with a control signal flat, not every such curve was filed as active; the % refers to the signal ratio;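 further: cells stimulated with 0.4 nM T3 agonist during compound exposure; series mostly up to about 77 µM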); conditions: TR-UAS-bla HEK293, beta-lactamase ratio, antagonist mode, 18 h
Method in brief: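 TR-UAS-bla GripTite HEK293 cells in 2% charcoal/dextran FBS medium were preincubated 4 h at 37 C, given compound (0.59 nM to 92 uM) plus 0.4 nM T3 (final) for 18 h, then CCF4 for 2 h at RT; Hill fit gave IC50.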

[25] = qHTS assay for small molecule agonists of the antioxidant response element (ARE) signaling pathway (AID 651741; active means well fitted activation curve with a large enough effect in the signal ratio; the % refers to the signal ratio)
Method in brief: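 Beta-lactamase reporter expression driven by the antioxidant response element in HepG2 cells was detected by fluorescence with LiveBLAzer B/G FRET substrate (2 h, room temperature) following 16 h compound treatment at 37 C.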

[26] = qHTS assay for small molecule agonists of the antioxidant response element (ARE) signaling pathway measured by Nrf2-dependant transcriptional activity - cell viability counter screen (AID 720653; active means well fitted curve in the direction sought with a large enough effect in the repeat runs; an effect the other way counts as inactive or inconclusive); conditions: ARE-bla HepG2 viability, CellTiter-Glo ATP luminescence, 16 h; max response: stronger effect = lower value
Method in brief: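 ARE-bla HepG2 cells (2,000/well) rested 5 hrs at 37C/5% CO2, then exposed to compounds in DMSO for 16 hrs. Viability was read in the same wells as intracellular ATP by luminescence, 30 min at room temperature after reagent addition.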

SMILES: O=C(O)COc1ccc(Cl)cc1
- activation [1]: -1.72% (inactive)
- Potency [2]: inactive
- max response [3]: 9.9%
- Potency [4]: inactive
- Potency [5]: inactive
- Potency [6]: inactive
- outcome [7]: inactive
- max response [8]: 18.4%
- Potency [9]: inactive
- Potency [10]: inactive
- max response [11]: 0.278%
- max response [12]: -13.3% (inactive)
- activation [13]: -0.56% (inactive)
- activation [14]: -0.213% (inactive)
- activation [15]: 1.68% (inactive)
- max response [16]: -2.55% (inactive)
- Potency [17]: inactive
- max response [18]: -5.08% (inactive)
- Potency [19]: inactive
- max response [20]: -5.77% (inactive)
- outcome [21]: inactive

SMILES: NC(N)=O
- outcome [22]: inactive

SMILES: CC1(C)C(C=C(Cl)Cl)[C@H]1C(=O)OCc1cccc(Oc2ccccc2)c1 (some centres undefined)
- activation [1]: 0.728% (inactive)
- outcome [7]: inactive
- Potency [9]: inactive
- activation [15]: 0.692% (inactive)

SMILES: COc1cc(OC)nc(Sc2cccc(Cl)c2C(=O)O)n1
- activation [1]: 5.02% (inactive)
- Potency [2]: inactive
- Potency [5]: inactive
- Potency [6]: inactive
- Potency [23]: inactive
- outcome [7]: inactive
- max response [8]: -16.4%
- Potency [9]: inactive
- Potency [10]: inactive
- max response [11]: -2.85%
- max response [12]: -5.7% (inactive)
- activity change % (negative = inhibition) [24]: 6.23% (inactive)
- Potency [25]: inactive
- activation [13]: -0.496% (inactive)
- activation [14]: 0.833% (inactive)
- Potency [17]: inactive
- max response [26]: -2.11% (inactive)
- max response [18]: -8.52% (inactive)
- Potency [19]: inactive
- max response [20]: 3.18% (inactive)
- outcome [21]: inactive

SMILES: Cc1ccc(C(C)(C)C)cc1
- outcome [22]: inactive

SMILES: Cc1cccc2sc(N)nc12
- outcome [22]: inactive

SMILES: O=C(O)c1cc(Cl)cc(Cl)c1
- outcome [22]: inactive

SMILES: CC1(C)[C@@H](C=C(Cl)Cl)[C@@H]1C(=O)OCc1cccc(Oc2ccccc2)c1
- activation [1]: 0.397% (inactive)
- outcome [22]: inactive
- outcome [7]: inactive
- Potency [10]: inactive

SMILES: CCCSC(=O)N(CCC)CCC
- activation [1]: -2.67% (inactive)
- Potency [2]: inactive
- outcome [22]: inactive
- max response [3]: 26.4%
- Potency [4]: inactive
- Potency [23]: inactive
- outcome [7]: inactive
- max response [8]: -0.108%
- Potency [9]: inactive
- Potency [10]: inactive
- activation [13]: 5.3% (inactive)
- activation [14]: 0.695% (inactive)
- activation [15]: 1.67% (inactive)
- max response [16]: -0.593% (inactive)
- Potency [17]: inactive
- max response [26]: -2.88% (inactive)
- max response [18]: -7.74% (inactive)
- Potency [19]: inactive
- max response [20]: 1.18% (inactive)
- outcome [21]: inactive
